Assay results from paper PMC5540273 (PLoS ONE, 2017).

Each compound was assayed on TGFBR1. Conditions: 1 µM; n = 1.
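Also: KINOMEscan kinase panel screen.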

Row | SMILES | %Inh
1 | Cc1cccc(-c2nc(C)cc(Nc3ccncc3)n2)n1 [GSK257997] | 100%
2 | Cl.c1ccc(-c2n[nH]cc2-c2ccnc(-c3ccc(CN4CCOCC4)cc3)c2)nc1 [GW776245] | 94.5%
3 | Cc1ccc(NC(=O)Nc2cccc(C(F)(F)F)c2)cc1 [GSK955403] | 6%
4 | COc1cccc(-c2cc(-c3c[nH]nc3-c3ccccn3)ccn2)c1 [GW680338] | 54%

Same assay, conditions: concentration: 1 μM, replicates: in singlicate; n = 1

Row | SMILES | %Inh
5 | O=C(Nc1n[nH]c2nc(-c3nccs3)c(Br)cc12)C1CCCC1 [SB-742609] | 31%
6 | CC1=C(C(=O)Nc2cc3cn[nH]c3cc2F)C(c2ccc(C(F)(F)F)cc2)CC(=O)N1 (stereo not shown) [GSK429286] | 0%
7 | Cl.O=C(Nc1cccc(-c2nn3ncccc3c2-c2ccnc(Nc3cccnc3)n2)c1)c1c(F)cccc1F [GSK312879] | 0%
8 | Cc1ccc(NC(=O)Nc2cccc(Cl)c2)cc1-c1ccc(C(=O)Nc2ccncc2)cc1 [GSK1398468] | 30%
9 | CC(=O)Nc1nc2cnc(Nc3cc(NC(=O)c4cccc(CCC#N)c4)ccc3C)nc2s1 | 0%
10 | COc1cccc(NC(=O)NC2CCN(c3ccnc(Nc4ccc(F)cc4)n3)C2)c1 (stereo not shown) [GSK1379721] | 15%
11 | CS(=O)(=O)c1ccc(-c2nc3n(c2-c2ccncc2)CCC3)cc1 [SKF-105942] | 15%
12 | CCCc1ccc(S(=O)(=O)NC2CCN(c3ccnc(Nc4ccc(F)cc4)n3)C2)cc1 (stereo not shown) [GSK1379715] | 0%
13 | O=S(=O)(c1ccc(-c2ccnc3[nH]ccc23)cc1)N1CCCC1 [GSK846226] | 0%
